# The supplement of paper PMC12282887
# ± gives the standard deviation of the averaged measurements.
# Experiments:
# Assay in all cases: promoter activity interaction Z-score (Lux/OD deviation from empty-vector control); higher = stronger promoter induction by the compound
# [1] = tested on: E. coli BW25113 acrABp lux reporter
# Outline: (§1)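 In 384-well plates, 40 µl LB Lennox cultures of E. coli BW25113 with low-copy luxCDABE promoter reporters grew at 37°C. Optical density at 600 nm and light output were recorded every 30 min for 12 h, with windows of 0–8 h for wild type and 1–9 h for deletion strains, and wells under 10% of the median growth value were left out. Each value is a Z-transformed residual of growth-normalised luminescence fitted against a control.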
# [2] = tested on: E. coli BW25113 micFp lux reporter
# Outline: as §1
# [3] = tested on: E. coli BW25113 ompFp lux reporter
# Outline: as §1
# [4] = tested on: E. coli BW25113 robp lux reporter
# Outline: as §1
# [5] = tested on: E. coli BW25113 soxSp lux reporter
# Outline: as §1
# [6] = tested on: E. coli BW25113 tolCp lux reporter
# Outline: as §1
# [7] = 0.47 µg/ml, genetic background: wild type
# [8] = 0.47 µg/ml, genetic background: ΔmarA
# [9] = 0.47 µg/ml, genetic background: Δrob
# [10] = 0.47 µg/ml, genetic background: ΔsoxS
# [11] = 0.93 µg/ml, genetic background: wild type
# [12] = 0.93 µg/ml, genetic background: ΔmarA
# [13] = 0.93 µg/ml, genetic background: Δrob
# [14] = 0.93 µg/ml, genetic background: ΔsoxS
# [15] = 1.9 µg/ml, genetic background: wild type
# [16] = 1.9 µg/ml, genetic background: ΔmarA
# [17] = 1.9 µg/ml, genetic background: Δrob
# [18] = 1.9 µg/ml, genetic background: ΔsoxS
# [19] = 3.7 µg/ml, genetic background: wild type
# [20] = 3.7 µg/ml, genetic background: ΔmarA
# [21] = 3.7 µg/ml, genetic background: Δrob
# [22] = 3.7 µg/ml, genetic background: ΔsoxS
structure (smiles),measurement,setting,value
CC1(C)S[C@@H]2[C@H](NC(=O)Cc3ccccc3)C(=O)N2[C@H]1C(=O)O [Penicillin G],promoter activity interaction Z-score,[1]; [7],-0.119 ± 0.09
same,promoter activity interaction Z-score,[1]; [8],-0.131 ± 0.52
same,promoter activity interaction Z-score,[1]; [9],0.0104 ± 0.26
same,promoter activity interaction Z-score,[1]; [10],0.211 ± 0.039
same,promoter activity interaction Z-score,[1]; [11],-0.14 ± 0.13
same,promoter activity interaction Z-score,[1]; [12],0.592 ± 0.63
same,promoter activity interaction Z-score,[1]; [13],0.28 ± 0.04
same,promoter activity interaction Z-score,[1]; [14],0.575 ± 0.16
same,promoter activity interaction Z-score,[1]; [15],-0.0936 ± 0.033
same,promoter activity interaction Z-score,[1]; [16],0.128 ± 0.61
same,promoter activity interaction Z-score,[1]; [17],-0.00373 ± 0.015
same,promoter activity interaction Z-score,[1]; [18],0.229 ± 0.28
same,promoter activity interaction Z-score,[1]; [19],0.0671 ± 0.041
same,promoter activity interaction Z-score,[1]; [20],0.328 ± 0.92
same,promoter activity interaction Z-score,[1]; [21],0.156 ± 0.023
same,promoter activity interaction Z-score,[1]; [22],0.14 ± 0.13
same,promoter activity interaction Z-score,[2]; [7],-0.185 ± 0.12
same,promoter activity interaction Z-score,[2]; [8],-0.107 ± 0.0057
same,promoter activity interaction Z-score,[2]; [9],-0.126 ± 0.1
same,promoter activity interaction Z-score,[2]; [10],-0.069 ± 0.047
same,promoter activity interaction Z-score,[2]; [11],-0.247 ± 0.14
same,promoter activity interaction Z-score,[2]; [12],-0.0395 ± 0.093
same,promoter activity interaction Z-score,[2]; [13],-0.135 ± 0.1
same,promoter activity interaction Z-score,[2]; [14],0.069 ± 0.064
same,promoter activity interaction Z-score,[2]; [15],-0.228 ± 0.13
same,promoter activity interaction Z-score,[2]; [16],0.0369 ± 0.038
same,promoter activity interaction Z-score,[2]; [17],-0.142 ± 0.026
same,promoter activity interaction Z-score,[2]; [18],0.21 ± 0.0048
same,promoter activity interaction Z-score,[2]; [19],-0.333 ± 0.01
same,promoter activity interaction Z-score,[2]; [20],-0.118 ± 0.043
same,promoter activity interaction Z-score,[2]; [21],-0.11 ± 0.08
same,promoter activity interaction Z-score,[2]; [22],-0.156 ± 0.19
same,promoter activity interaction Z-score,[3]; [7],0.195 ± 0.027
same,promoter activity interaction Z-score,[3]; [8],-0.0479 ± 0.074
same,promoter activity interaction Z-score,[3]; [9],-0.032 ± 0.25
same,promoter activity interaction Z-score,[3]; [10],0.447 ± 0.11
same,promoter activity interaction Z-score,[3]; [11],0.206 ± 0.52
same,promoter activity interaction Z-score,[3]; [12],0.589 ± 0.67
same,promoter activity interaction Z-score,[3]; [13],0.432 ± 0.096
same,promoter activity interaction Z-score,[3]; [14],0.381 ± 0.3
same,promoter activity interaction Z-score,[3]; [15],-0.392 ± 0.093
same,promoter activity interaction Z-score,[3]; [16],0.0358 ± 0.0037
same,promoter activity interaction Z-score,[3]; [17],0.00513 ± 0.15
same,promoter activity interaction Z-score,[3]; [18],0.64 ± 0.076
same,promoter activity interaction Z-score,[3]; [19],0.719 ± 0.27
same,promoter activity interaction Z-score,[3]; [20],1.16 ± 0.19
same,promoter activity interaction Z-score,[3]; [21],1.35 ± 0.66
same,promoter activity interaction Z-score,[3]; [22],1.7 ± 0.7
same,promoter activity interaction Z-score,[4]; [7],0.349 ± 0.073
same,promoter activity interaction Z-score,[4]; [8],-0.4 ± 0.07
same,promoter activity interaction Z-score,[4]; [9],0.363 ± 0.43
same,promoter activity interaction Z-score,[4]; [10],0.277 ± 0.35
same,promoter activity interaction Z-score,[4]; [11],0.428 ± 0.22
same,promoter activity interaction Z-score,[4]; [12],0.187 ± 0.37
same,promoter activity interaction Z-score,[4]; [13],0.468 ± 0.14
same,promoter activity interaction Z-score,[4]; [14],1.15 ± 0.22
same,promoter activity interaction Z-score,[4]; [15],0.165 ± 0.58
same,promoter activity interaction Z-score,[4]; [16],0.313 ± 0.31
same,promoter activity interaction Z-score,[4]; [17],0.501 ± 0.075
same,promoter activity interaction Z-score,[4]; [18],1.21 ± 0.031
same,promoter activity interaction Z-score,[4]; [19],-0.01 ± 0.15
same,promoter activity interaction Z-score,[4]; [20],-0.105 ± 0.66
same,promoter activity interaction Z-score,[4]; [21],0.319 ± 0.12
same,promoter activity interaction Z-score,[4]; [22],0.575 ± 0.42
same,promoter activity interaction Z-score,[5]; [7],-0.0325 ± 0.0094
same,promoter activity interaction Z-score,[5]; [8],-0.123 ± 0.17
same,promoter activity interaction Z-score,[5]; [9],-0.201 ± 0.0035
same,promoter activity interaction Z-score,[5]; [10],0.0709 ± 0.024
same,promoter activity interaction Z-score,[5]; [11],-0.167 ± 0.16
same,promoter activity interaction Z-score,[5]; [12],0.103 ± 0.074
same,promoter activity interaction Z-score,[5]; [13],-0.163 ± 0.14
same,promoter activity interaction Z-score,[5]; [14],0.0504 ± 0.19
same,promoter activity interaction Z-score,[5]; [15],-0.132 ± 0.13
same,promoter activity interaction Z-score,[5]; [16],-0.0824 ± 0.12
same,promoter activity interaction Z-score,[5]; [17],-0.0996 ± 0.047
same,promoter activity interaction Z-score,[5]; [18],0.084 ± 0.14
same,promoter activity interaction Z-score,[5]; [19],-0.201 ± 0.12
same,promoter activity interaction Z-score,[5]; [20],0.0156 ± 0.13
same,promoter activity interaction Z-score,[5]; [21],-0.136 ± 0.17
same,promoter activity interaction Z-score,[5]; [22],-0.126 ± 0.39
same,promoter activity interaction Z-score,[6]; [7],-0.848 ± 1
same,promoter activity interaction Z-score,[6]; [8],-0.0171 ± 0.012
same,promoter activity interaction Z-score,[6]; [9],0.219 ± 0.5
same,promoter activity interaction Z-score,[6]; [10],0.375 ± 0.55
same,promoter activity interaction Z-score,[6]; [11],-0.35 ± 0.54
same,promoter activity interaction Z-score,[6]; [12],-0.485 ± 0.89
same,promoter activity interaction Z-score,[6]; [13],-0.163 ± 0.37
same,promoter activity interaction Z-score,[6]; [14],0.352 ± 0.23
same,promoter activity interaction Z-score,[6]; [15],-0.309 ± 1
same,promoter activity interaction Z-score,[6]; [16],-0.171 ± 0.9
same,promoter activity interaction Z-score,[6]; [17],-0.0507 ± 1.1
same,promoter activity interaction Z-score,[6]; [18],0.284 ± 0.24
same,promoter activity interaction Z-score,[6]; [19],-0.124 ± 0.38
same,promoter activity interaction Z-score,[6]; [20],-0.297 ± 0.25
same,promoter activity interaction Z-score,[6]; [21],-0.675 ± 1.1
same,promoter activity interaction Z-score,[6]; [22],0.109 ± 0.61
